An excerpt weighted towards active compounds, which were near 18% of everything screened.
VDR inhibitor: vitamin D3 receptor (human) inhibition. P11473. AID 504847. VDR-SRC2-3 peptide fluorescence polarization, 2 h. 400,000 compounds, 0.93% hits. Potency, µM, inactives show max response, negative = inhibition, usual class: inhibitors
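Measured by FP: displacement of SRC2-3 coactivator peptide from VDR by library compounds, following a two-hour ambient incubation.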
DT40 TDP1 CPT: DT40-hTDP1 cell growth loss with CPT; chicken DT40 Tdp1-/-;hTDP1 cells + 20 nM CPT, ATP luminescence, 48 h; Potency, µM (highest dose often 46.2 µM), for inactives: at the top dose activity change, negative = growth inhibition, actives largely listed as inhibitors; 420,000 compounds, 12% hits; further: nearly all actives have a fitted effect of over 55% in size
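Chicken DT40 Tdp1-/- cells stably complemented with human TDP1 were seeded at 400 cells/well in medium containing 20 nM camptothecin, exposed to pin-transferred compounds, and grown at 37 °C for at least 48 hr. Viability was read as ATP luminescence.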
TDP1 inh: TDP1 (human) enzyme inhibition | Q9NUW8 | recombinant TDP1, AlphaScreen DNA substrate cleavage | Potency, µM (series often up to 130 µM), without a hit: top-dose activity change, negative = inhibition, actives largely listed as inhibitors | 350,000 compounds, 0.28% hits | AID 485290; further: nearly all actives have a fitted effect of over 40% in size
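E. coli-derived human Tdp1, 1 nM final. Cpd preinc 15 min RT; substrate 15 nM final, 5 min RT; AS bead mix 10 ug/ml final, 10 min RT. Signal loss = tyrosine-FITC cleavage. No-enzyme wells = max signal.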
PLK1 PBD inh: blocks phosphopeptide binding to human PLK1 polo-box domain. 360,000 compounds, 2.8% hits. AID 720504. P53350. Potency, µM, for inactives: max response, negative = inhibition, actives largely listed as inhibitors. Plk1 PBD binding of FITC phosphopeptide, fluorescence polarization; further: series mostly up to about 57 µM; nearly all actives have a fitted effect of over 65% in size
Target sequence (P53350 whole entry, looked up, the tested form may be a part): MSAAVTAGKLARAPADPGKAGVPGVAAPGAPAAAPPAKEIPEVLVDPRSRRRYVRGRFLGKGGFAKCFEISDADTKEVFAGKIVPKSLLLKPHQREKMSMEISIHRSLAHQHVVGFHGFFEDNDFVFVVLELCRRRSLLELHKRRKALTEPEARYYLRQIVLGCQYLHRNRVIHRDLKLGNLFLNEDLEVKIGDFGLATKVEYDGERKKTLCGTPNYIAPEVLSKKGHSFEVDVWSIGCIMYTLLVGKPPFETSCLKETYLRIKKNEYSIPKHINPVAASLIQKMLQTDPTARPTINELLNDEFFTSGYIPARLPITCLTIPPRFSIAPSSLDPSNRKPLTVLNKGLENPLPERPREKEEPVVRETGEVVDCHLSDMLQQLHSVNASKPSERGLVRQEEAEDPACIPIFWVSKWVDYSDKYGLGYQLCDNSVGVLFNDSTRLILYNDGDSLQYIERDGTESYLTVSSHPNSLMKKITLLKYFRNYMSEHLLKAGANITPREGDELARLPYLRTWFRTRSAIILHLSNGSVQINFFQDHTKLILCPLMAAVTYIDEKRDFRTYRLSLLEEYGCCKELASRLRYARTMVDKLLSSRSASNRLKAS
TDP1 cell noCPT: qHTS for Inhibitors of human tyrosyl-DNA phosphodiesterase 1 (TDP1): qHTS in cells in absence of CPT | DT40 Tdp1-/- hTDP1 cells, no CPT, ATP luminescence, 48 h | Potency, µM (top dose mostly 46.2 µM), for the others: top-dose activity change, negative = growth inhibition, most hits filed as inhibitors | 420,000 compounds, 15% hits; further: nearly all actives have a fitted effect of over 55% in size
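Growth kinetics read by CellTiter-Glo luminescence after ≥48 hr at 37 °C. Cells: DT40 Tdp1-/- stably carrying human TDP1, 400 per well, compound exposure in the absence of CPT (DMSO vehicle).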
KAT2A inh: GCN5L2 (KAT2A) acetyltransferase inhibition; Potency, µM (top dose mostly 58.9 µM), for inactives: at the highest dose activity change, negative = inhibition, hits mostly inhibitors; GCN5L2 HAT assay, ThioGlo1 CoA-SH fluorescence; Q92830; 390,000 compounds, 0.21% hits
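ThioGlo1-coupled HAT assay: 20nM GCN5L2, 70uM acetyl-CoA, 75uM H3(1-25) peptide, pH 7.5. Fluorescence read at 340/540nm at start and after 20 min at room temperature.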
* marks the source's active call; other numbers are inactive results; ? = inconclusive; . = no result given; ! = a repeat was not active; [ ] = dose if it differs, or a comment. The call rests on the fitted dose curve; in most records, active means well fitted curve in the direction sought with a large enough effect; inconclusive means small, poorly fitted or top-dose-only effect, or another doubt; inactive means no such curve, though single readings can be large; an effect the other way counts as inactive or inconclusive. On the % scale 0 is the no-effect control and ±100 the full control effect; potency means the concentration at half of the fitted maximal effect.

SMILES | VDR inhibitor | DT40 TDP1 CPT | TDP1 inh | PLK1 PBD inh | TDP1 cell noCPT | KAT2A inh
CC(=O)[C@H]1CC[C@H]2[C@@H]3CC[C@H]4C[C@H](O)CC[C@]4(C)[C@H]3C(=O)C[C@]12C | -1.3% | ? | 3.6% | -13.1% | 11.9µM*! | -2.7%
COc1cc(C2c3cc4c(cc3C(O)[C@H]3COC(=O)C23)OCO4)cc(OC)c1OC (stereo not given in full) | 12.2% | 0.0231µM* | 4.5% | . | 0.0366µM* | -8.8%
CC1O[C@@H](OC2CC[C@@]3(C=O)C4CC[C@]5(C)C(C6=CC(=O)OC6)CC[C@@]5(O)C4CC[C@]3(O)C2)C(O)C(O)C1O (stereo not given in full) | -7.1% | 0.461µM* | -4.5%[56.1 µM] | . | 0.581µM* | 3.6%
C[C@@H]1CN(CCCn2c3ccccc3c3ccccc32)C[C@H](C)N1 | 7.6% | 7.5µM* | 5.8% | . | 8.41µM* | -8.2%
O=C1C=CC(=O)C(Cl)=C1 | 25.1µM* | . | . | . | . | 15.8µM*
COCCCNC(=O)c1c(N)n(Cc2ccco2)c2nc3ccccc3nc12 | -11.5% | ? | 2.8% | -11.8% | 25.9µM* | -6.5%
O=c1[nH]c2ccccc2n1C1CCN(C(CCc2ccccc2)c2nnnn2C2CCCCC2)CC1 (stereo not given) | . | 20.6µM* | . | -10.4% | 13µM* | .
CCCCC(=O)N/N=C/c1c(O)n(CC)c(=S)[nH]c1=O | -19.1% | -2.8% | 8.2% | 1.7% | 5.1% | -0.2%
CSCCC(c1nnnn1C1CCCCC1)N1CCC2(CC1)C(=O)NCN2c1ccccc1 (stereo not given) | . | ? | . | 1.5% | ? | .
C[N+]1(CCF)[C@@H]2CC[C@H]1CC(OC(=O)C(O)(c1ccccc1)c1ccccc1)C2 (stereo not given in full) | . | 11.0% | . | . | -2.2% | .
CCOC(=O)c1ccccc1NC(=O)N(Cc1ccc(CC)cc1)Cc1cn[nH]c1-c1ccc(OC)cc1 | 11.2% | ? | 11.4% | . | 14.6µM* | -11.0%
CC(=O)OC1CCC2(C)C3CCC4(C)C(OC(C)=O)CCC4C3C(C)C2(O)C1 (stereo not given) | 4.6% | ? | . | -4.8% | 14.6µM* | .
COC(=O)C1=C(c2cccc(OCc3ccccc3)c2)C[C@@H]2CC[C@H]1N2C(=O)NCc1cc(C)oc1C(F)(F)F | -13.9% | 23.1µM* | 1.1% | -15.1% | ? | -3.3%
CC(C)OCCCNC(=O)c1c(N)n(Cc2cccs2)c2nc3ccccc3nc12 | -5.1% | ? | -9.4% | -8.5% | 18.4µM* | -19.7%
CCOC(=O)C1C(C=C(C)C)C1(C)C (stereo not given) | -0.1% | -5.4% | 8.1% | . | 17.5% | -7.4%
O=C(Cn1c(=S)[nH]c2ccccc2c1=O)N1CCC2(CC1)OCCO2 | -7.9% | -8.6% | 0.0% | -5.8% | -9.6% | 0.2%
COc1cc(C(C)=O)ccc1OCc1cc(C(=O)N(C)CCC2CCCCO2)no1 (stereo not given) | 13.8% | -24.0% | 3.8% | -0.9% | ? | -1.1%
CCCN1CCC[C@@H]2Cc3cn[nH]c3C[C@H]21 | 0.2% | . | 2.0% | . | . | 13.9%
CC1=C2C[C@H]3[C@@H](CC=C4C[C@@H](O)CC[C@@]43C)[C@@H]2CC[C@]12O[C@@H]1C[C@H](C)CN[C@H]1C2C (stereo not given in full) | 1.1% | . | 5.1% | . | . | -10.9%
C[C@]12CC[C@H](O)C[C@H]1CCC1C2CC[C@]2(C)[C@@H](c3ccc(=O)oc3)C[C@H]3O[C@]132 (stereo not given in full) | ? | ? | . | . | ? | 0.8%
NP(N)(=O)NC(=O)c1ccc(F)cc1 | -0.6% | ? | 9.5% | . | ? | -10.0%
CCC(C)N1C(=O)/C(=C\c2cnc(N(C)C)nc2)C(=O)NC1=S (stereo not given) | 44.7µM* | ? | 0.0% | 6.7µM* | ? | -14.0%
COC(=O)C1=C(c2cccc(OCc3ccccc3)c2)C[C@@H]2CC[C@H]1N2C(=O)NCc1ccccc1 | -19.1% | ? | 0.9% | 1.2% | ? | -14.9%
Cc1nc2cc(C(F)(F)F)ccc2n1C1CCN(Cc2nnnn2Cc2cccs2)CC1 | 10.0% | 16.4µM* | 0.0% | -7.2% | 16.4µM* | 0.4%
O=C(COc1ccc(Br)cc1)N1CCN(C2CCCC2)CC1 | -12.0% | -7.8% | 7.1% | -2.5% | 0.7% | -2.6%
SMILES | VDR inhibitor | DT40 TDP1 CPT | TDP1 inh | PLK1 PBD inh | TDP1 cell noCPT | KAT2A inh
CN1C(=O)c2ccccc2Sc2ccc(NC(=O)c3ccc(C(F)(F)F)cc3)cc21 | 7.4% | 4.61µM* | -0.5% | . | 2.91µM* | -5.4%
COc1ccc(C(=O)Oc2cccc3cccnc23)cc1S(=O)(=O)N1CCOCC1 | 6.1% | ? | 0.0% | 0.7% | 3.26µM* | -3.0%
Cc1cc(=O)oc2cc(OCC(=O)N3CCC(C(=O)O)(c4ccccc4)CC3)ccc12 | -18.5% | -8.5% | . | 7.5% | 5.1% | -5.3%
CC(C)N(C(=O)CCl)c1ccccc1 | -2.2% | 6.51µM* | 11.3%[56.1 µM] | -8.7% | 8.2µM* | 3.1%
O=C1NCN(c2ccccc2)C12CCN(C(c1ccnc3ccccc13)c1nnnn1-c1ccc3c(c1)OCCO3)CC2 (stereo not given) | . | ? | . | 5.4% | 16.4µM* | .
CN(Cc1ccccc1)C(=O)c1ccc(NC(=O)C2CCN(C(=O)OC(C)(C)C)CC2)cc1 | -2.9% | 23.1µM* | 1.7% | 29.9µM* | 14.6µM* | 2.1%
CC(=O)OC1CC[C@@]2(C)C(=CC[C@H]3[C@@H]4CC[C@H](C(C)=O)[C@@]4(C)CC[C@@H]32)C1 (stereo not given in full) | 11.2% | . | 25.9% | . | . | -10.6%
O=C(Nc1c(F)cc(F)cc1F)c1cccn(Cc2ccccc2)c1=O | 16.5% | 6.0% | -0.5% | -13.7% | ? | -6.4%
C=CCNC(=O)c1c(N)n(CCN2CCOCC2)c2nc3ccccc3nc12 | 1.1% | -9.4% | -1.0% | -5.1% | -22.5% | -18.6%
COC(=O)C1=C(c2ccc(OC)c(OC)c2)C[C@@H]2CC[C@H]1N2C(=O)NCc1cc(C)oc1C(F)(F)F | 8.2% | -7.9% | 1.1% | -2.7% | -22.9% | 0.0%

Assay outcomes deposited in PubChem by National Center for Advancing Translational Sciences (NCATS).
